PRMT1 inh = blocks human protein arginine methyltransferase 1; Q99873; recombinant PRMT1, activity-based probe fluorescence polarization; inhibition, % at 2.79 µM; hit rate 1.3% among 370,000; AID 652257;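 active means inhibition above about 21% made by adding two undisclosed values, limit read from the data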
Rtt109 HAT inh = inhibitors of Candida albicans Rtt109/Vps75 histone acetyltransferase; hit rate 0.16% among 330,000; Q5AAJ8; inhibition, % at 34.9 µM; purified Rtt109/Vps75, ThioGlo CoA-SH fluorescence, 4 h;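 active means inhibition of at least 50% in every replicate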
ALR H2O2 inh = blocks human ALR sulfhydryl oxidase activity. inhibition, % (test concentration not listed). hit rate 3.8% among 290,000. purified ALR, DTT oxidation, H2O2 HRP-luminol luminescence. P55789;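 active means mean replicate inhibition above about 79%, with every replicate also reaching it, limit read from the data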
ABHD5 PLIN5 PPI = blocks binding of human ABHD5 to perilipin-5 | Split G. princeps luciferase complementation, luminescence, 4 h | inhibition, % at 4 µM | hit rate 0.78% among 360,000;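 active means inhibition above the mean inhibition across every tested compound plus 3 SD, cut at about 22% in these data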
Target sequence (Q00G26 whole entry, looked up): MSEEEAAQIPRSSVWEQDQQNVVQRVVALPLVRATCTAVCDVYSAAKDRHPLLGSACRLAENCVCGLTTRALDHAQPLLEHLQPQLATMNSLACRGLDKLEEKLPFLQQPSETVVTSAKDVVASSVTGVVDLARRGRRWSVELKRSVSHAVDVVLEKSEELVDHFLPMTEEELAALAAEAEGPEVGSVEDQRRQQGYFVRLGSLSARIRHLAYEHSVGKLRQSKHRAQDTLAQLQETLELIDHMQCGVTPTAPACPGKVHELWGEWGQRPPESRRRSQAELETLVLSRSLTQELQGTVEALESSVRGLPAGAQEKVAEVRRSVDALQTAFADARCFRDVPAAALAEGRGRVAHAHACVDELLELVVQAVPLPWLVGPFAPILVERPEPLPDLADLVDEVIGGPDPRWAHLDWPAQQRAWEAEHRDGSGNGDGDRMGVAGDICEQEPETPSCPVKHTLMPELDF
Target sequence (Q8WTS1 whole entry, looked up): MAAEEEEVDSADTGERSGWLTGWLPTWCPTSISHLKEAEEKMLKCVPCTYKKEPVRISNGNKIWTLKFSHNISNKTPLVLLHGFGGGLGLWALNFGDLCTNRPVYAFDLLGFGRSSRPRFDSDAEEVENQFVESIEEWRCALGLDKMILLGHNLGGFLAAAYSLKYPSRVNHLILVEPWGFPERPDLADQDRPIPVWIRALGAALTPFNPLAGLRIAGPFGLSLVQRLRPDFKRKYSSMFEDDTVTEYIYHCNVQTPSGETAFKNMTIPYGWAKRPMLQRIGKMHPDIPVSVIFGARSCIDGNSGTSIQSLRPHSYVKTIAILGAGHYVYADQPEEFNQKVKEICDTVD
LANA-H2B inh = blocks KSHV LANA binding to histone H2A/H2B. Q9QR71. cell-free LANA-H2A/H2B peptide, fluorescence polarization. inhibition, % (concentration not given with the values). hit rate 0.6% among 320,000; in the data active means inhibition mostly above about 10%, no sharp cut-off; inactive means mostly below about 6.7%
rCAG RNA binder = r(CAG) repeat RNA binding. TO-PRO-1 dye displacement fluorescence. inhibition, % at 3 µM. hit rate 1.3% among 370,000. AID 651821;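 active means inhibition above the plate cutoff, the mean of all test compounds on that plate plus 3 SD, cut at about 35% in these data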;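 further: higher means more dye released from RNA so lower well fluorescence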
Large screens that a line does not name were inactive. An excerpt weighted towards active compounds, which were near 5.9% of everything screened.

O=C(NCC(c1cccnc1)N1CCN(c2ccccc2)CC1)OCc1ccccc1 (stereo not given)	ALR H2O2 inh 76
COc1ccc(-c2ccc3c(n2)CCCN3S(=O)(=O)c2ccccc2C)cc1	none (no result: Rtt109 HAT inh, ALR H2O2 inh, ABHD5 PLIN5 PPI, LANA-H2B inh)
Cc1c(NC(=O)CN2c3ccccc3CC2C)c(=O)n(-c2ccccc2)n1C (stereo not given)	ALR H2O2 inh 97
CC(C)(C)[C@H](NC(=O)c1cc(Cl)cc(Cl)c1)C(=O)N1CCC[C@H]1C(=O)N[C@H](C#N)CC(=O)O	none (no result: Rtt109 HAT inh, ALR H2O2 inh, ABHD5 PLIN5 PPI, LANA-H2B inh, rCAG RNA binder)
COC(=O)[C@]12C[C@H](CC(=O)N3CCC(c4ccccc4)CC3)C(=O)N(Cc3cccc4ccccc34)C1=C[C@H](C1CCCC1)O[C@@H]2C	none (no result: Rtt109 HAT inh, ALR H2O2 inh, ABHD5 PLIN5 PPI, LANA-H2B inh)
COc1ccccc1CC(=O)NCC(c1ccco1)N1CCCCC1 (stereo not given)	none
O=C(CN1CCN(c2ccccn2)CC1)Nc1cccc(S(=O)(=O)N2CCOCC2)c1	LANA-H2B inh 26
CN(C)c1ccc(CNC(=O)c2cc(S(=O)(=O)N3CCCC3)cn2C)cc1	ALR H2O2 inh 98
O=C(N[C@H](Cc1ccccc1)C(=O)NCc1ccc2c(c1)OCO2)[C@H]1O[C@@H](n2ccc(=O)[nH]c2=O)[C@H](O)[C@@H]1O	none (no result: Rtt109 HAT inh, ALR H2O2 inh, ABHD5 PLIN5 PPI, LANA-H2B inh)
Cc1ccc(-c2nc(Cl)nc3ccccc23)cc1	none
Cc1cccc(NNC(=O)C(=O)NNc2cccc(C)c2)c1	ALR H2O2 inh 98
O=C(Cn1c(C(F)(F)F)nc2ccccc21)c1ccc(F)cc1	ALR H2O2 inh 92
COc1ccccc1-c1c(-c2ccc(O)cc2O)n[nH]c1C(F)(F)F	ALR H2O2 inh 97
O=C(O)C1CCCN(C(=O)c2cccc3ccccc23)C1 (stereo not given)	none
Cn1nc(C(F)(F)F)cc1-c1ccc(/C=C(\C#N)C(=O)c2ccccc2)s1	LANA-H2B inh 20
C=CCn1c(SCc2nc3sc(C(=O)O)c(C)c3c(=O)[nH]2)nnc1-c1ccccc1	none (no result: Rtt109 HAT inh)
COc1cccc(C(C(=O)NC2CCCC2)N(CCC(C)C)C(=O)CCC(=O)Nc2cc(C)on2)c1 (stereo not given)	Rtt109 HAT inh 50 (no result: ALR H2O2 inh)
O=C(CSc1ccccc1)NCC(c1ccco1)N1CCCCC1 (stereo not given)	LANA-H2B inh 28
Cc1cc(N)n(-c2nc3ccccc3s2)n1	ALR H2O2 inh 99
CCC[C@@H](CN1CCC[C@H]1CN1C(N)=NC[C@H]1CC(C)C)N1C[C@@H](Cc2ccccc2)N(CCc2ccc(Cl)c(Cl)c2)C1=N	ABHD5 PLIN5 PPI 23
Cc1nc2nc[nH]n2c(=O)c1CCOC(=O)c1c(F)cccc1F	none (no result: Rtt109 HAT inh)
CCOCCCNC(=O)CS(=O)(=O)Cc1nc(-c2cccc(OC)c2)oc1C	ALR H2O2 inh 98
Nc1cc(=O)nc(SCC(=O)N2CCN(c3ccccc3)CC2)n1-c1ccccc1	none
COc1ccc2c(c1)CN1CN(C3CCCC3)S(=O)(=O)CC21 (stereo not given)	none (no result: Rtt109 HAT inh, ALR H2O2 inh, ABHD5 PLIN5 PPI, LANA-H2B inh)
COc1nc(OC)nc(N2CCC(C(=O)NCc3ccccc3OC)CC2)n1	none (no result: Rtt109 HAT inh, ALR H2O2 inh, ABHD5 PLIN5 PPI, LANA-H2B inh)
C(=C\c1ccccc1)/CSc1nnc(COc2ccccc2)n1Cc1ccco1	none (no result: Rtt109 HAT inh, ALR H2O2 inh, ABHD5 PLIN5 PPI, LANA-H2B inh)
CCC1CCC(N2CCN(c3cccc(OC)c3)CC2)CC1 (stereo not given)	none
CCOC(=O)[C@]12CCCC=C1N(Cc1ccccc1)C(=O)[C@H](CC(=O)N1CCC(c3ccccc3)CC1)C2	none (no result: Rtt109 HAT inh, ALR H2O2 inh, LANA-H2B inh)
Cc1cccc(NC(=O)Nc2ccncc2)c1	ALR H2O2 inh 84
O=C(NCCSCc1ccco1)Nc1cc(Cl)cc(Cl)c1	ALR H2O2 inh 89
Cc1cc(N2C(=O)C(O)=C(C(=O)c3cc4ccccc4o3)C2c2ccc([N+](=O)[O-])cc2)no1 (stereo not given)	ALR H2O2 inh 98, rCAG RNA binder 46
COc1ccc(/C=C/C(=O)OCC(=O)N2c3ccccc3CC2C)c(OC)c1 (stereo not given)	none (no result: Rtt109 HAT inh, ALR H2O2 inh, LANA-H2B inh)
Nc1nnc(N2CCc3ccccc32)s1	ALR H2O2 inh 99
S=c1[nH]nc(C2CCCCC2)n1/N=C/c1ccccc1Cl	none (no result: ALR H2O2 inh)
CC(C)(C)c1ccc(S(=O)(=O)NC(=O)C2(C)CCN2C(=O)C2CCCCC2)cc1 (stereo not given)	none (no result: Rtt109 HAT inh, ALR H2O2 inh, LANA-H2B inh)
O=C(C[n+]1ccc(/C=N/O)cc1)NC1CCCCC1	LANA-H2B inh 17
C[C@@H]1COc2cccc(N3CCSCC3)c2S(=O)(=O)N1C	none (no result: Rtt109 HAT inh, ALR H2O2 inh, ABHD5 PLIN5 PPI, LANA-H2B inh)
COc1cc(CCC(C)=O)ccc1OC(=O)c1c(-c2c(F)cccc2Cl)noc1C	none (no result: Rtt109 HAT inh, ALR H2O2 inh, ABHD5 PLIN5 PPI, LANA-H2B inh)
O=c1c2ccccc2n(Cc2ccco2)n1[C@@H](Cc1ccccc1)Cn1cc(C2CCCC2)nn1	none (no result: Rtt109 HAT inh, ALR H2O2 inh, ABHD5 PLIN5 PPI, LANA-H2B inh)
COC(=O)Cn1cnc2ccccc2c1=O	none
CCCCC(CCC(=O)O)(C(=O)OCC)c1csc(Nc2ccc(C)cc2)n1 (stereo not given)	ALR H2O2 inh 99
Oc1ccccc1/C=N/n1c(COc2ccccc2)n[nH]c1=S	none
CN(C)c1ccc(/C=N/NC(=O)c2ccccc2)cc1	none (no result: Rtt109 HAT inh, ALR H2O2 inh)
O=C(O)c1ccc(CSc2nnc(-c3ccc(Cl)cc3)o2)cc1	none
CN(C)c1ccc(/C=N/NC(=O)CCCCCNC(=O)c2ccccc2)cc1	none (no result: ALR H2O2 inh)
Oc1ccccc1/C=N/Nc1cccc2cccnc12	none (no result: ALR H2O2 inh)
CN(C)CCCN(C(=O)COc1ccc(Cl)cc1)c1nc2cc3c(cc2s1)OCO3	ABHD5 PLIN5 PPI 23.1
Cc1ccc(NNC(=O)c2ccno2)c(C)c1	ALR H2O2 inh 99
COc1ccc(S[C@]2(C(=O)N3CCN(c4ncccn4)CC3)CC(=O)N(c3ccc4ccccc4c3)[C@@H]2c2ccc(OC)cc2)cc1	none (no result: Rtt109 HAT inh, ALR H2O2 inh, ABHD5 PLIN5 PPI, LANA-H2B inh)
CN1C(=O)c2cc(NC(=O)Nc3ccccc3)ccc2OC[C@H]2O[C@@H](CC(=O)N[C@H]3CCN(Cc4ccccc4)C3)CC[C@@H]21	none (no result: Rtt109 HAT inh, ALR H2O2 inh, ABHD5 PLIN5 PPI, LANA-H2B inh)
O=C(c1oc2ccccc2c1N1CCCCC1)N1CCCCC1	ALR H2O2 inh 99
CCN(CC)S(=O)(=O)c1cccc(-c2cn3cccnc3n2)c1	ALR H2O2 inh 98.7
CSC(=NC#N)N1CCN(c2cccc(Cl)c2)CC1	ALR H2O2 inh 94
O=C(N/N=C/c1cccc(O)c1)N/N=C/c1cccc(O)c1	ALR H2O2 inh 81.9
O=C(CCN1CCCCC1)N/N=C/c1ccc(Br)cc1	none (no result: Rtt109 HAT inh)
CCOc1ccc(NC(=O)CN2CCN(c3ccc(F)cc3)CC2)cc1S(=O)(=O)N1CCCC1	none (no result: Rtt109 HAT inh, ALR H2O2 inh, LANA-H2B inh)
C[C@H]1COc2cc(N(C)CCO)ccc2S(=O)(=O)N1	none (no result: Rtt109 HAT inh, ALR H2O2 inh, LANA-H2B inh)
Cc1ccc(O)c(-c2cc3ccccc3[nH]2)c1	ALR H2O2 inh 99
O=C(NCCc1c[nH]c2ccccc12)OCc1cn(Cc2ccc(C(F)(F)F)cc2)nn1	none (no result: Rtt109 HAT inh, ALR H2O2 inh, ABHD5 PLIN5 PPI, LANA-H2B inh)
CCc1nc(Nc2ccc(O)cc2)c2oc3ccccc3c2n1	ALR H2O2 inh 93
COc1cc(C(=O)Nc2ccc(S(=O)(=O)Nc3cc(C)nc(C)n3)cc2)cc(OC)c1OC	none
COc1ccc(CN(CCN2CCOCC2)C(=O)c2cc(F)cc(F)c2)cc1OC	none (no result: Rtt109 HAT inh, ALR H2O2 inh, ABHD5 PLIN5 PPI, LANA-H2B inh)
COc1ccc(/C=C2\SC(=S)N(NC(=O)c3ccncc3)C2=O)cc1OC	none (no result: PRMT1 inh, Rtt109 HAT inh, ABHD5 PLIN5 PPI, rCAG RNA binder)
CCOC(=O)Cn1nnnc1CN1CCN(c2ccc(OC)cc2)CC1	ALR H2O2 inh 92
Nc1nc2ccc(O)cc2s1	ALR H2O2 inh 99
